Laboratory results published in PubChem BioAssay (Tox21).
Values joined by “and” are separate entries in the source; they are usually repeats but may differ in a detail not shown here. Equal values may be shown once. Results filed as inconclusive are left out. Where a call stands in place of a potency, no number is given. Active and inactive are the calls of the source. Unless noted, the call rests on the fitted dose curve; in most records, active means well fitted curve in the direction sought with a large enough effect in the repeat runs; inconclusive means weak or mixed curves; inactive means no such curve, though single readings can be large; an effect the other way counts as inactive or inconclusive.

Columns and labels:
[1] = target: Acetylcholinesterase (Homo sapiens) (UniProt P22303); test: Acetylcholinesterase (AChE) small molecule antagonists: fluorescence cell-based qHTS assay (AID 1347398; calls by dose curve; further: nearly all actives have a fitted effect of over 50% in size); conditions: Potency: AChE activity
Sequence of Acetylcholinesterase (Homo sapiens) (P22303 whole entry, looked up): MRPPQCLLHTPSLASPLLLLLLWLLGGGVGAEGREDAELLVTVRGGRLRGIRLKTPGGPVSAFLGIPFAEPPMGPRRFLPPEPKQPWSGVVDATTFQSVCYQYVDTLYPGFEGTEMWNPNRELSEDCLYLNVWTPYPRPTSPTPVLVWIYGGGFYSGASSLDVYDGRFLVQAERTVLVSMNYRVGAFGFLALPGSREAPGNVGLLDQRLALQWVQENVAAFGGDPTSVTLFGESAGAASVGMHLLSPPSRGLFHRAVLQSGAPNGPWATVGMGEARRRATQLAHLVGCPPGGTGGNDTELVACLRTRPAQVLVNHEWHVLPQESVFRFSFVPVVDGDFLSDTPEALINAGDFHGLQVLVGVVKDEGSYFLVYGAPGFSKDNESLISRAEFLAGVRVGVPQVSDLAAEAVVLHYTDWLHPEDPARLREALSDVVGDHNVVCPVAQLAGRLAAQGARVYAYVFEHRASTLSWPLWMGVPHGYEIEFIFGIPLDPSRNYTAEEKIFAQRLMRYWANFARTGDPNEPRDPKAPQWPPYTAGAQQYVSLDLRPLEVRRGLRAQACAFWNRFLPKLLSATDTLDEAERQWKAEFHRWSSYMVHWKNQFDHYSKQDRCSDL
Procedure, shortened: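 Read-out is Thiolite Green fluorescence at Ex/Em = 490/520 nm, formed by reaction with thiocholine released when cellular AChE in SH-SY5Y cells hydrolyzes acetylthiocholine. Compounds were preincubated 30 min at 37 C before substrate.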

[2] = target: Acetylcholinesterase (Homo sapiens) (UniProt P22303); test: Acetylcholinesterase (AChE) small molecule antagonists: enzyme-based qHTS assay with human liver microsomes (AID 1347399; calls by dose curve; further: nearly all actives have a fitted effect of over 60% in size); conditions: Potency: qHTS inhibition
Procedure, shortened: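 Recombinant human AChE (50 mU/mL in the enzyme mix) and human liver microsomes (0.25 mg/mL final) were preincubated with compound and NADPH (0.25 mg/mL final) for 30 min at 37 C. Acetylthiocholine/DTNB was then added; thiocholine was read colorimetrically after 10 min at room temperature.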

[3] = target: Cytochrome P450 2C19 (Homo sapiens) (UniProt P33261); test: Cytochrome P450 Family 2 Subfamily C Member 19 (CYP2C19) small molecule antagonists: luciferase reporter qHTS assay (AID 1671197); further: nearly all actives have a fitted effect of over 65% in size
Sequence of Cytochrome P450 2C19 (Homo sapiens) (P33261 whole entry, looked up): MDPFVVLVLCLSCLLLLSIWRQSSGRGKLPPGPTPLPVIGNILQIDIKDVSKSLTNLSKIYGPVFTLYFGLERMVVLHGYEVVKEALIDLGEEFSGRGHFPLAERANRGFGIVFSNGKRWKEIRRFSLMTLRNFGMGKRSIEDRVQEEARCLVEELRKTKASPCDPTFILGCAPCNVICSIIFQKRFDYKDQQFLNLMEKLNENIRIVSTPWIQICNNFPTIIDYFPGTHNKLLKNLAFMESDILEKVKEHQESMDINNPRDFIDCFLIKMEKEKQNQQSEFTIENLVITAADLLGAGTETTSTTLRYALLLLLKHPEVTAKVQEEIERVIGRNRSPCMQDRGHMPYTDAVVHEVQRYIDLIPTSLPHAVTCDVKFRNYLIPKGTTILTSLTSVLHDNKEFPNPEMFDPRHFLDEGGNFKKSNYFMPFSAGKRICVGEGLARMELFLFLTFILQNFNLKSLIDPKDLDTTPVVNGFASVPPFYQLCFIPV
Procedure, shortened: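 CYP2C19 P450-Glo, 1536-well qHTS. Cpd + enzyme/proluciferin substrate 10 min RT; + NADPH regen, 37C 1 h; stop with luciferin detection reagent, 20 min RT, luminescence (RLU). Pos ctrl ketoconazole.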

[4] = target: Cytochrome P450 1A2 (Homo sapiens) (UniProt P05177); test: Cytochrome P450 Family 1 Subfamily A Member 2 (CYP1A2) small molecule antagonists: luciferase reporter qHTS assay (AID 1671199); further: nearly all actives have a fitted effect of over 50% in size
Sequence of Cytochrome P450 1A2 (Homo sapiens) (P05177 whole entry, looked up): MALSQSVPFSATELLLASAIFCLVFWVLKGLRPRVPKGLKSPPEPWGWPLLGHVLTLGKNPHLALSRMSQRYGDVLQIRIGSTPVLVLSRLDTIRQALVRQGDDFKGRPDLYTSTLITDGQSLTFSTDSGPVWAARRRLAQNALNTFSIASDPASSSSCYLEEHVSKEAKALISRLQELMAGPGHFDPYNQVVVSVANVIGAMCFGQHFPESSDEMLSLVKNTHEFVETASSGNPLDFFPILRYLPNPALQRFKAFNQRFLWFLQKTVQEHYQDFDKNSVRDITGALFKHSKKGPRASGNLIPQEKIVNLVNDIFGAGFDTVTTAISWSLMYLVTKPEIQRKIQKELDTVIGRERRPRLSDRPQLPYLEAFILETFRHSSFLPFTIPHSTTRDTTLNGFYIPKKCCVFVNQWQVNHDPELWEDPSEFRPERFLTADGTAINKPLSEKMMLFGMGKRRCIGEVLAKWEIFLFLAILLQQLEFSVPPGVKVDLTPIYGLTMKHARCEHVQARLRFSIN
Procedure, shortened: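 Enzymatic CYP1A2 assay, human, luminescent: 10 min compound–enzyme–substrate preincubation, 1 h NADPH-dependent turnover, 20 min detection step, room temperature throughout. Reduced light indicates lower CYP1A2 activity.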

[5] = target: Voltage-gated inwardly rectifying potassium channel KCNH2 (Homo sapiens) (UniProt Q12809); test: Human Ether-a-go-go-Related Gene (hERG) channel small molecule antagonists: fluorescence cell-based qHTS assay (AID 1671200); further: nearly all actives have a fitted effect of over 50% in size
Sequence of Voltage-gated inwardly rectifying potassium channel KCNH2 (Homo sapiens) (Q12809 whole entry, looked up): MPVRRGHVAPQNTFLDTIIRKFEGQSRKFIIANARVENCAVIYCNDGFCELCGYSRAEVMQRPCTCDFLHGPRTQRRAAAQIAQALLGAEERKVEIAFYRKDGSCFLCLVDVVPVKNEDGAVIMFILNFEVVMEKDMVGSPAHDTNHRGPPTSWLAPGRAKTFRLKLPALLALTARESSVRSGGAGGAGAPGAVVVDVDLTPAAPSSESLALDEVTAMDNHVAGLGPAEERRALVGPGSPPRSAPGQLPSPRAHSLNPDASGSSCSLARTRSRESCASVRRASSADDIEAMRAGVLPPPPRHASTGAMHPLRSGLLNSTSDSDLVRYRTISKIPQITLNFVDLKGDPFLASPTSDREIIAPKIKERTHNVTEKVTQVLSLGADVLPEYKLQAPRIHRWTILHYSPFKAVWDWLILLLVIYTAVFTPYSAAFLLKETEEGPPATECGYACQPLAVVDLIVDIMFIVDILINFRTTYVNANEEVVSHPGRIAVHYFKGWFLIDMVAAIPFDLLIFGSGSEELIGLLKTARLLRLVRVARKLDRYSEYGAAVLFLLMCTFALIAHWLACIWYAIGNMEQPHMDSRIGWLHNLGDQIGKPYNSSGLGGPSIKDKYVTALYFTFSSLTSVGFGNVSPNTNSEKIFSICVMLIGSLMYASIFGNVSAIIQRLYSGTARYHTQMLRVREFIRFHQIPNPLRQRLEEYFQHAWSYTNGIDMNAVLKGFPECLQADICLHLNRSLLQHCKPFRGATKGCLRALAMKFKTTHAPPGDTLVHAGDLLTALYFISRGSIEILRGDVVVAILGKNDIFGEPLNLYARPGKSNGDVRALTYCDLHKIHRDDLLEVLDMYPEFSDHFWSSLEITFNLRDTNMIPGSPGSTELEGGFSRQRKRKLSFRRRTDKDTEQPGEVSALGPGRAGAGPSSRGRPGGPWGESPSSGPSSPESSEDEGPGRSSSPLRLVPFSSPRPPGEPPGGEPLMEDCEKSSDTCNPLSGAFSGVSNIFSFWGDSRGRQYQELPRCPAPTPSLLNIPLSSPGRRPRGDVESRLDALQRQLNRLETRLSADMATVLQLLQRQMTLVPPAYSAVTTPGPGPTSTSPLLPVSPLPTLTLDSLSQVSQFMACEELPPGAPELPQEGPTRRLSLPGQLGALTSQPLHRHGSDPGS
Procedure, shortened: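 Quantitative HTS in hERG-U2OS cells: thallium entry through the channel reports activity, read as continuous 480/540 nm fluorescence over 2 min after stimulus addition.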

[6] = target: Cytochrome P450 2C9 (Homo sapiens) (UniProt P11712); test: Cytochrome P450 Family 2 Subfamily C Member 9 (CYP2C9) small molecule antagonists: luciferase reporter qHTS assay (AID 1671198); further: nearly all actives have a fitted effect of over 50% in size
Sequence of Cytochrome P450 2C9 (Homo sapiens) (P11712 whole entry, looked up): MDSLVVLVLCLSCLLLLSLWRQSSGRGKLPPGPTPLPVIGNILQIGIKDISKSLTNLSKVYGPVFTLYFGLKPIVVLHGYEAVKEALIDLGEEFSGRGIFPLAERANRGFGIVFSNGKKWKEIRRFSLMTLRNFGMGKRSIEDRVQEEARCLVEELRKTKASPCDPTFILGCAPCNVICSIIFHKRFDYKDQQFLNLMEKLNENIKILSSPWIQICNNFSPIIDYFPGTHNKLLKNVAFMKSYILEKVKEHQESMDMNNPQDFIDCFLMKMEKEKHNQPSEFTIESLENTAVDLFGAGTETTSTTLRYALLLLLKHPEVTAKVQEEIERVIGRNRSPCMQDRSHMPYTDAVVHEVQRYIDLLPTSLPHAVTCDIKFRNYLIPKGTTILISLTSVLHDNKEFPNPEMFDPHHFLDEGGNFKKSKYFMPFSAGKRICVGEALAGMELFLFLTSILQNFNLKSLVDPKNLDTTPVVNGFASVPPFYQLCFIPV
Procedure, shortened: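 Enzyme-substrate mix preincubated with compound 10 min at room temperature; reaction started with NADPH regeneration solution, 1 h 37C. Luminescent luciferin product read after 20 min detection reagent.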

[7] = target: Cytochrome P450 3A4 (Homo sapiens) (UniProt P08684); test: Cytochrome P450 Family 3 Subfamily A Member 4 (CYP3A4) small molecule antagonists: luciferase reporter qHTS assay (AID 1671201); further: nearly all actives have a fitted effect of over 50% in size
Sequence of Cytochrome P450 3A4 (Homo sapiens) (P08684 whole entry, looked up): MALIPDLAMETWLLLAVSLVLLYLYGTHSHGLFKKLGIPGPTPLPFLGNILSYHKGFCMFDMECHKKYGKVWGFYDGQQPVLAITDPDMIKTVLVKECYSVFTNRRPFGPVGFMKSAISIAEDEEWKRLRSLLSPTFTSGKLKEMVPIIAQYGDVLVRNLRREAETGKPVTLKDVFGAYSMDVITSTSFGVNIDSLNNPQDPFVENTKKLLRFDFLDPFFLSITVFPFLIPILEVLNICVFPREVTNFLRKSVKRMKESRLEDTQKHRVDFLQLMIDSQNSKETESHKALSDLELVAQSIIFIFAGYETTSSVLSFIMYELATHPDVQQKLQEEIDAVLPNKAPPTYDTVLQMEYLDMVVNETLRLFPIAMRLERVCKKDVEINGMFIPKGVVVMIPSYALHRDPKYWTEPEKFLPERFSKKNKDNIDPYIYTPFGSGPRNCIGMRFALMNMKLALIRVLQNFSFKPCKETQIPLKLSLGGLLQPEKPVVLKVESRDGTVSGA
Procedure, shortened: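 Inhibition of CYP3A4 is measured as loss of light: the enzyme converts a proluciferin substrate to luciferin, detected luminescently. Reaction ran 1 h at room temperature with NADPH regeneration after a 10 min compound preincubation.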

[8] = target: Cytochrome P450 2D6 (Homo sapiens) (UniProt P10635); test: Cytochrome P450 Family 2 Subfamily D Member 6 (CYP2D6) small molecule antagonists: luciferase reporter qHTS assay (AID 1671196); further: nearly all actives have a fitted effect of over 50% in size
Sequence of Cytochrome P450 2D6 (Homo sapiens) (P10635 whole entry, looked up): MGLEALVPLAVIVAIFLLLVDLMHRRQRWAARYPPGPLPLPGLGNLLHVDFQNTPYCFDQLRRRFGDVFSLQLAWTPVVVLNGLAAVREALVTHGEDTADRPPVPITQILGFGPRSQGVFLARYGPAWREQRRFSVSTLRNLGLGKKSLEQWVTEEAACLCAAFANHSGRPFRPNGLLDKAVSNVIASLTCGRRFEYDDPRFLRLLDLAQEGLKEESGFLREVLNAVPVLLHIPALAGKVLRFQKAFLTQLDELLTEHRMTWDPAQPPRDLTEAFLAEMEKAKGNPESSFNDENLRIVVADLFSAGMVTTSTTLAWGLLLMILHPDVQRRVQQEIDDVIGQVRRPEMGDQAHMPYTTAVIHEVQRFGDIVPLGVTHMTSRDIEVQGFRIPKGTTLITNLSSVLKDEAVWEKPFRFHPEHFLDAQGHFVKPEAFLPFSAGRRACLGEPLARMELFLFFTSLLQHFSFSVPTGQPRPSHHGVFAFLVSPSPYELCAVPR
Procedure, shortened: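 Each well received CYP2D6 with its proluciferin substrate and chemical, sat 10 min, then got NADPH regeneration solution for 1 h at room temperature. Luminescence in RLU served as the activity measure.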
Potency means the concentration at half of the fitted maximal effect.

O=S(=O)(c1ccc(Cl)cc1)c1ccc(Cl)cc1
Potency [1]: inactive
Potency [2]: inactive
Potency [3]: 0.161 µM (active)
Potency [4]: 34 µM (active)
Potency [5]: 47.7 µM (active)

ClC1=C(Cl)C2(Cl)C3C(Cl)C=CC3C1(Cl)C2(Cl)Cl (stereo not given)
Potency [1]: inactive
Potency [2]: inactive
Potency [3]: 8.98 µM (active) and 20 µM (active)
Potency [6]: 35.6 µM (active)
Potency [5]: 21.9 µM (active)
Potency [7]: 5.05 µM (active) and 11.2 µM (active)

COc1cccc2c1C(=O)c1c(O)c3c(c(O)c1C2=O)C[C@@](O)(C(=O)CO)CC3OC1CC(N2CCOC(OC)C2)C(O)C(C)O1 (stereo not given in full)
Potency [1]: 11 µM (active)
Potency [2]: inactive
Potency [6]: 4.36 µM (active)
Potency [4]: inactive
Potency [5]: inactive

O=C(CBr)c1ccc(O)cc1
Potency [1]: inactive
Potency [2]: inactive
Potency [6]: inactive
Potency [4]: 31.7 µM (active)
Potency [5]: inactive
Potency [7]: inactive

Oc1cccc(-c2ccccc2)c1
Potency [1]: inactive
Potency [2]: inactive
Potency [3]: 35.6 µM (active)
Potency [4]: 17.8 µM (active)
Potency [5]: inactive

[Hg+2].[I-].[I-]
Potency [1]: 28.3 µM (active)
Potency [3]: 1.42 µM (active)
Potency [6]: 0.564 µM (active)
Potency [4]: 3.56 µM (active)
Potency [5]: inactive
Potency [7]: 2.24 µM (active)

Clc1ccc(C(c2ccccc2Cl)C(Cl)(Cl)Cl)cc1 (stereo not given)
Potency [1]: inactive
Potency [2]: inactive
Potency [3]: 637 nM (active) and 234 nM (active)
Potency [4]: inactive
Potency [7]: inactive

CCCCOCN(C(=O)CCl)c1c(CC)cccc1CC
Potency [1]: inactive
Potency [2]: inactive
Potency [3]: 0.894 µM (active)
Potency [6]: 3.99 µM (active)
Potency [5]: inactive
Potency [7]: 7.1 µM (active)

N#Cc1ccccc1N
Potency [1]: inactive
Potency [2]: inactive
Potency [3]: inactive
Potency [4]: inactive
Potency [5]: inactive
Potency [7]: inactive

CC(C)(C)C(O)C(Oc1ccc(-c2ccccc2)cc1)n1cncn1 (stereo not given)
Potency [1]: inactive
Potency [2]: inactive
Potency [6]: 10 µM (active)
Potency [5]: inactive

Cc1c(Cl)c(=O)oc2cc(OP(=O)(OCCCl)OCCCl)ccc12
Potency [1]: 0.275 µM (active)
Potency [2]: 3.09 µM (active)
Potency [3]: 2.19 µM (active)
Potency [6]: 3.89 µM (active)
Potency [7]: inactive

CCCCCCCCCCCCCCCCCCn1cc[n+](C)c1
Potency [2]: inactive
Potency [8]: 0.888 µM (active)
Potency [3]: 79.2 µM (active)
Potency [6]: 50 µM (active)
Potency [4]: 56.1 µM (active)
Potency [5]: 6.88 µM (active)

CC(=O)[O-].CC(=O)[O-].[Hg+2]
Potency [5]: 6.92 µM (active)

O=[N+]([O-])c1cc([N+](=O)[O-])c2ccccc2c1
Potency [2]: inactive
Potency [6]: inactive
Potency [5]: inactive
Potency [7]: inactive
